Only some compounds are listed: those with a hit (about 2.4% of all), similar ones and a draw of the others.
WRN helicase inh: qHTS for Inhibitors of WRN Helicase; WRN helicase unwinding, fluorescent forked duplex, kinetic; Potency, µM (top dose mostly 114 µM), inactives show at the top dose activity change, negative = inhibition, hits mostly inhibitors; hit rate 0.46% among 360,000; note: % is set by controls: 0 for no effect and ±100 for the full control effect; nearly all actives have a fitted effect of over 55% in size
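Kinetic fluorescence helicase assay: unwinding of a quenched forked DNA duplex (100 nM final) with 2 mM ATP final raises red fluorescence (525/598 nm). Compounds sat 15 min at room temperature with 20 nM WRN beforehand.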
Pol iota inh: qHTS for Inhibitors of Polymerase Iota. DNA polymerase iota (Homo sapiens), Q9UNA4. Pol iota fluorescent replication assay, 10 min. Potency, µM (highest dose often 115 µM), without a hit: at the top dose activity, negative = inhibition, actives largely listed as inhibitors. hit rate 1% among 390,000
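Fluorescent replication assay read twice, at 0 min and 10 min after adding 50 nM (final) substrate. Enzyme (10 nM) and compounds were first incubated 15 min at room temperature; enzyme-free buffer wells were negative controls.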
Pol eta inh: qHTS for Inhibitors of Polymerase Eta. DNA polymerase eta (Homo sapiens), Q9Y253. recombinant Pol eta, fluorescent DNA replication assay. Potency, µM (top dose mostly 114 µM), for the others: at the highest dose activity change, negative = inhibition, hits mostly inhibitors. hit rate 1.2% among 390,000; note: % is set by controls: 0 for no effect and ±100 for the full control effect
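Pol eta at 10 nM preincubated with compounds 15 min at room temperature; reaction started with fluorescent substrate (50 nM final) and read kinetically at 0 and 10 min.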
FEN1 inhibitor: qHTS Assay for the Inhibitors of Human Flap endonuclease 1 (FEN1). P39748. Recombinant FEN1 flap cleavage, fluorescence, 15 min. Potency, µM (titrated, usually from 114 µM), without a hit: at the highest dose activity change, negative = inhibition, most hits filed as inhibitors. hit rate 0.35% among 390,000. AID 588795, 2011; note: % is set by controls: 0 for no effect and ±100 for the full control effect; nearly all actives have a fitted effect of over 65% in size
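Steps: FEN1 (10 nM) dispensed; compound added by pin tool; 15 min at room temperature; substrate added to 50 nM final; reads at 0 min and 15 min; data normalized and fitted (four-parameter Hill).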
POLB inh: qHTS Assay for Inhibitors of DNA Polymerase Beta; Potency, µM (highest dose often 114 µM), for the others: at the top dose activity change, negative = inhibition, hits mostly inhibitors; Pol beta primer extension/strand displacement, fluorescence kinetic; hit rate 1.3% among 340,000; note: % is set by controls: 0 for no effect and ±100 for the full control effect
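Values derive from four-parameter Hill fits of normalized kinetic data: reads at 0 and 10 min following addition of 50 nM substrate to 10 nM Pol beta preincubated 15 min with compound.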
Pol kappa inh: qHTS for Inhibitors of Polymerase Kappa | purified Pol kappa, fluorescent DNA synthesis assay, 10 min | Potency, µM (series often up to 107 µM), inactives show at the top dose activity, negative = inhibition, hits mostly inhibitors | hit rate 0.53% among 400,000; note: % is set by controls: 0 for no effect and ±100 for the full control effect
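Here, compound and 10 nM enzyme are combined for 15 min at room temperature; adding 50 nM substrate (final) starts DNA synthesis, tracked by fluorescence at 0 and 10 min against buffer-only wells.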
* hit, by the source's call; u = inconclusive; x = not tested or not shown; ! = not confirmed by another sample; [ ] = another dose, or the depositor's remark. Calls come from the whole dose curve; as a rule, active = well fitted curve in the direction sought with a large enough effect; inconclusive = small, poorly fitted or top-dose-only effect, or another doubt; inactive = no such curve, though single readings can be large; an effect the other way counts as inactive or inconclusive. Potency is the fitted concentration of half-maximal effect.

SMILES | WRN helicase inh | Pol iota inh | Pol eta inh | FEN1 inhibitor | POLB inh | Pol kappa inh
Cc1ccc(S(=O)(=O)CCC(=O)Nc2sccc2C(N)=O)cc1 | -16% | u | 28µM* | -4% | x | u
COc1ccc(Cn2c(O)c(C=Nc3ccc(OC)cc3)c3ccccc3c2=O)cc1 | -13% | 14% | -7% | -8% | 35% | -20%
CCC(C)NC(=O)Nc1ccc(Br)cc1 (stereo not given) | -7% | 14% | -20% | 0% | -1% | 1%
CCOc1cc(/C=C2\N=C(SCC)SC2=O)cc([N+](=O)[O-])c1OC(C)=O | -22% | u | 45µM* | u | 16µM* | u
CCCNC(=O)c1nnsc1S(=O)(=O)c1ccc(Cl)cc1 | 28µM* | 33% | 8% | -11% | 20% | -14%
O=C(/C=C/c1ccccc1)c1ccc2ccccc2c1 | -11%[11.6 µM] | 22µM* | -17% | 3% | x | -12%
Nc1ccc(Cc2ccc(C=O)cc2)cc1 | x | 30% | x | 4% | x | -18%
COCCCNC(=O)c1sc2nc(C)c(C(=O)Nc3ccc(C)cc3C)c(-c3ccccc3Cl)c2c1N | x | 32% | -21% | 5% | -24% | 0%
CC(C)(C)n1ncc2c(=O)n(Cc3cccc(OC(F)F)c3)cnc21 | x | -1% | x | -1% | x | -9%
C/C(=N\Nc1nc(-c2cc(C)ccc2C)cs1)c1cc2ccccc2oc1=O | -33% | 10% | -4% | -2% | 50µM* | -24%
N#Cc1cccc(-c2cncnc2NCc2ccccc2)c1 | x | x | x | x | x | -1%[60.1 µM]
COc1ccc(CN2CCC(Oc3cc(C(=O)NC4CC4)ccc3OC)CC2)c(O)c1 | -4%[11.6 µM] | 79µM* | -5% | -12% | 3% | u
O=C(c1cnccn1)N1CCC2(CC1)CCN(c1cccc(-c3ccccc3)c1)CC2 | x | x | x | x | x | -9%[60.1 µM]
CN1CCCc2cc(/C=C/c3ccnc4ccccc34)ccc21 | x | 11% | x | u | x | 1%
CC(=O)Oc1cc(-c2coc3cc(OC(C)=O)c(OC(C)=O)c(OC(C)=O)c3c2=O)cc(OC(C)=O)c1OC(C)=O | x | x | x | x | x | 0.35µM*
CCOc1ccc(OCC)c(NC(=O)C2CCCN(S(=O)(=O)c3cc(Br)cc4c3N(C(=O)CC)CC4)C2)c1 (stereo not given) | x | 89µM* | -4% | -7% | 0% | -24%
O=C1/C(=N\S(=O)(=O)c2cccs2)C([n+]2ccccc2)=C([O-])c2ccccc21 | -3%[11.6 µM] | 30% | 32µM* | -6% | u | 11%
CC[n+]1ccccc1/C=C1\Sc2ccc(C)cc2N1C | -18% | u | -9% | 4% | 71µM* | 3%[60.1 µM]
Clc1ccccc1CSc1nc(NCCc2ccccc2)c2ccccc2n1 | x | 5% | -19% | -15% | 22% | -3%[60.1 µM]
CCCCN(CCCC)S(=O)(=O)c1ccc(NC(=O)Cc2cccs2)cc1 | -5%[11.6 µM] | 50µM* | 79µM* | -14% | u | u
COc1ccc(OC)c(NC(=O)NNC(=O)COc2ccc(-c3ccccc3)cc2)c1 | -23% | 17% | -17% | 1% | 30% | -5%
COc1cc(N=c2ssnc2Cl)c(OC)cc1Cl | 56µM*! | 20µM* | -15% | u | 25% | 9%
N/C(=N\OC(=O)c1ccc(Cl)c(Cl)c1)c1ccccn1 | -1% | 18% | -12% | 5% | 17% | -11%
CCCCCCCCCCC(C)=O | x | x | x | x | x | 10%[60.1 µM]
CCOC(=O)c1cccc(NC(=O)c2cncc(Br)c2)c1 | 0%[11.6 µM] | 89µM* | 2% | -5% | 4% | 79µM*
CSCC[C@H](N)C(=O)N[C@@H](CO)C(=O)N[C@@H](CCCN=C(N)N)C(=O)N1CCC[C@H]1C(=O)N[C@@H](C)C(=O)N[C@@H](CS)C(=O)N1CCC[C@H]1C(=O)N[C@@H](CC(N)=O)C(=O)N[C@@H](CC(=O)O)C(=O)N[C@@H](CCCCN)C(=O)N[C@@H](Cc1ccc(O)cc1)C(=O)N[C@@H](CCC(=O)O)C(=O)O | x | x | x | x | x | 15%[60.1 µM]
Cc1cc(C)c2c(=O)n(CC(=O)N3CCC(N4CCCCC4)CC3)sc2n1 | 2% | 17% | -14% | u | 31% | -6%
Cc1ccc(C2CC(=O)N(Cc3ccccc3)c3c2c(C)nn3-c2nc(C)cc(C)n2)cc1 (stereo not given) | x | 16% | -17% | -2% | 7% | -3%
